# Assay results published in ChEMBL document CHEMBL1961873, “Compounds: GSK PKIS; Assays: Nanosyn kinase panel” (2012).
# Columns and labels:
# [1] = biological target: T1, Inhibitor of nuclear factor kappa-B kinase subunit epsilon (Homo sapiens) (UniProt Q14164); conditions: at 1 µM;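 further: reported values are averaged percent inhibition figures against human IKKε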
# T1 sequence (whole entry): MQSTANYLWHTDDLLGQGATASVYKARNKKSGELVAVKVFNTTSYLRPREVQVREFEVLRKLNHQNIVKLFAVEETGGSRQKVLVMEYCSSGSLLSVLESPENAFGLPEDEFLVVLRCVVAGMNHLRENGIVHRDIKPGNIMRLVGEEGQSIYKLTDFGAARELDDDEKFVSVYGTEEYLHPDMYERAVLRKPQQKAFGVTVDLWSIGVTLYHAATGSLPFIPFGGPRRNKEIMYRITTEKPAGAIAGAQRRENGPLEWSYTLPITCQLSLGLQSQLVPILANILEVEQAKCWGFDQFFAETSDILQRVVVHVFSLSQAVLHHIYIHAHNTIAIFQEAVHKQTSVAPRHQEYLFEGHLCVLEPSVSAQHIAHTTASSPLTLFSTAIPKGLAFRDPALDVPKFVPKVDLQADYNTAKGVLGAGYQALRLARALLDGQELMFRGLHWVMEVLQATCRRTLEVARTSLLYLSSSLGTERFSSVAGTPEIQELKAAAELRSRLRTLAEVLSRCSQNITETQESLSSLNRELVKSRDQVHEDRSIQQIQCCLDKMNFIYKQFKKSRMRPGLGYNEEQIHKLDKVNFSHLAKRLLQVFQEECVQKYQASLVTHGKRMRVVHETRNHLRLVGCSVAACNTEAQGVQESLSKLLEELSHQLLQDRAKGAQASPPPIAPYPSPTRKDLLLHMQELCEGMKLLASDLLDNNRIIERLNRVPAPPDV
# [2] = biological target: T2, Serine/threonine-protein kinase Nek1 (Homo sapiens) (UniProt Q96PY6); conditions: at 0.1 µM
# T2 sequence (whole entry): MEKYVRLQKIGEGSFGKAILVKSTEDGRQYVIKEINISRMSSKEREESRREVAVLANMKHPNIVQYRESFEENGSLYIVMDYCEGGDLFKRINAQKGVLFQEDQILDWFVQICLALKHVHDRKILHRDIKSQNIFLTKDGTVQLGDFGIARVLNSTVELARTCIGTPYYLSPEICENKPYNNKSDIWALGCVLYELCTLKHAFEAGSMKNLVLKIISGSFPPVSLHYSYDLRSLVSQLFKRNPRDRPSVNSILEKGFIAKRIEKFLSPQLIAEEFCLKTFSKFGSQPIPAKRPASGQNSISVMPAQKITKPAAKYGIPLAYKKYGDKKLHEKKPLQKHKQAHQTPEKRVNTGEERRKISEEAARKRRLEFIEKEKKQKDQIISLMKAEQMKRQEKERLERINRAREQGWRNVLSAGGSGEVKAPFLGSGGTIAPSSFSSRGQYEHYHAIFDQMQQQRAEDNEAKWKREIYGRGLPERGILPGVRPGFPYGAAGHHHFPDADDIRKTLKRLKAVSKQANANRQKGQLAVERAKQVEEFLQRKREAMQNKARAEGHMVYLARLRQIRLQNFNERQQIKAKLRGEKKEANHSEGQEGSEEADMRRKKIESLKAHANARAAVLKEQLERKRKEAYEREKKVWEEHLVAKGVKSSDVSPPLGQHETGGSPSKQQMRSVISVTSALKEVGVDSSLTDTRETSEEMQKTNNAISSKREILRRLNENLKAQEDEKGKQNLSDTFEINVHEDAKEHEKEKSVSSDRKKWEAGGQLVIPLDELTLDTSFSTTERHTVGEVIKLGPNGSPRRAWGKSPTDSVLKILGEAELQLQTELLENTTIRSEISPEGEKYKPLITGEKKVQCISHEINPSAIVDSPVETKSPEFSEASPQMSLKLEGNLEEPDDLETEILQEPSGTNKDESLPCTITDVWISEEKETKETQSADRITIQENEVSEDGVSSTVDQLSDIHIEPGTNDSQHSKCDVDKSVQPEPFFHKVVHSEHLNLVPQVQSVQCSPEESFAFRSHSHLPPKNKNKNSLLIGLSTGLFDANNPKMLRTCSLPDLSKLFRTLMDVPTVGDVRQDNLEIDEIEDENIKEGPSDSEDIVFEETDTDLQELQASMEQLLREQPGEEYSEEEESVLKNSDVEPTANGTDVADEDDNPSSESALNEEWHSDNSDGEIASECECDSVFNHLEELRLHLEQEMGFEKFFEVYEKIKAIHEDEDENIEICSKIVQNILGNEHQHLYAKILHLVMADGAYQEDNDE
# [3] = biological target: T2, Serine/threonine-protein kinase Nek1 (Homo sapiens); conditions: at 1 µM
# [4] = biological target: T3, Serine/threonine-protein kinase Nek2 (Homo sapiens) (UniProt P51955); conditions: at 0.1 µM
# T3 sequence (whole entry): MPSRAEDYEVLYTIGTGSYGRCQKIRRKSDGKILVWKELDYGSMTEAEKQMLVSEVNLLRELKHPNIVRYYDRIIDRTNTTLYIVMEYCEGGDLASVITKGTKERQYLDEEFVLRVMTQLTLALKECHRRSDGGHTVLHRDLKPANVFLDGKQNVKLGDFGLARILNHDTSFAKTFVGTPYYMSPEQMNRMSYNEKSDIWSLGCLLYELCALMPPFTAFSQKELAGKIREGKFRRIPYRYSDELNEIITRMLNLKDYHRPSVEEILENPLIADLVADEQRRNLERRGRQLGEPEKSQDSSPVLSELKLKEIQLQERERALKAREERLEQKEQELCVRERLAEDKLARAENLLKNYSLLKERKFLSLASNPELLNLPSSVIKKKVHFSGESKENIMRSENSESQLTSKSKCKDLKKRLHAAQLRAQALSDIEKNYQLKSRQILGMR
# [5] = biological target: T3, Serine/threonine-protein kinase Nek2 (Homo sapiens); conditions: at 1 µM
# [6] = biological target: Serine/threonine-protein kinase Nek6 (Homo sapiens) (UniProt Q9HC98); conditions: at 0.1 µM
# [7] = biological target: Serine/threonine-protein kinase Nek6 (Homo sapiens) (UniProt Q9HC98); conditions: at 1 µM
# [8] = biological target: Serine/threonine-protein kinase Nek7 (Homo sapiens) (UniProt Q8TDX7); conditions: at 0.1 µM
# [9] = biological target: Serine/threonine-protein kinase Nek7 (Homo sapiens) (UniProt Q8TDX7); conditions: at 1 µM
# [10] = biological target: T4, Serine/threonine-protein kinase Nek9 (Homo sapiens) (UniProt Q8TD19); conditions: at 0.1 µM;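 further: reported value is the mean percent inhibition of NEK9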
# T4 sequence (whole entry): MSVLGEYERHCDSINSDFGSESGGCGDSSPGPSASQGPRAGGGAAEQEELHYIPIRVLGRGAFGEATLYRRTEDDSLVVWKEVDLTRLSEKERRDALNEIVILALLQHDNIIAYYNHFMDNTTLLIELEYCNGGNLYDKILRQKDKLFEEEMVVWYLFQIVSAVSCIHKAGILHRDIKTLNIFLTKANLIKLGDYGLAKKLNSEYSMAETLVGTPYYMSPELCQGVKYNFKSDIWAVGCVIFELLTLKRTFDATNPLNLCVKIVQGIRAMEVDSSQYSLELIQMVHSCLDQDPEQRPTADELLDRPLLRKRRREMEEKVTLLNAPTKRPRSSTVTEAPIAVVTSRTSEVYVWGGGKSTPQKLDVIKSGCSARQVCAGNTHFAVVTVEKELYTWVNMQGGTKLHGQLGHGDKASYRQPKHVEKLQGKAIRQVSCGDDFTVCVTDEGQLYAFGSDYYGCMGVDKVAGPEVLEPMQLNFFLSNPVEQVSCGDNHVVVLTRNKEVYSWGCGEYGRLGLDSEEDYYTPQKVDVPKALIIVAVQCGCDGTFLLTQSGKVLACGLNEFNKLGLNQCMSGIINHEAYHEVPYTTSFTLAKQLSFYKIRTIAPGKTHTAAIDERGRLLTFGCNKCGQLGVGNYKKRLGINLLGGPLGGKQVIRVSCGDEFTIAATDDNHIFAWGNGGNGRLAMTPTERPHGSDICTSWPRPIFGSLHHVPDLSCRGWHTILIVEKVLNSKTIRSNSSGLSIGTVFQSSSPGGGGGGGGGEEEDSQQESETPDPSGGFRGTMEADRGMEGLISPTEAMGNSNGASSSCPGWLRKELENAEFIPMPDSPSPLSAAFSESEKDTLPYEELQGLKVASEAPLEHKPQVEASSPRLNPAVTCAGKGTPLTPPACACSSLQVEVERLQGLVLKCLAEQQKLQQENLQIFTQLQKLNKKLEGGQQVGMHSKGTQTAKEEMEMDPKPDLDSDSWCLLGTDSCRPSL
# Chain of Serine/threonine-protein kinase Nek7 (Homo sapiens) (Q8TDX7 whole entry, looked up): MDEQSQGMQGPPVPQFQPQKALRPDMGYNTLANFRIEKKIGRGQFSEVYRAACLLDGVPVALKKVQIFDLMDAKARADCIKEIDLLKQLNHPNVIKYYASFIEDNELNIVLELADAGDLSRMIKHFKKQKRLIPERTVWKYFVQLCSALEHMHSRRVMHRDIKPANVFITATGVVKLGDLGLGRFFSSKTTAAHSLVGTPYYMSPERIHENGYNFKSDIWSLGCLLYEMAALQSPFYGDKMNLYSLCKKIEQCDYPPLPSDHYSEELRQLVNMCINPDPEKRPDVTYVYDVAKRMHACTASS
# Chain of Serine/threonine-protein kinase Nek6 (Homo sapiens) (Q9HC98 whole entry): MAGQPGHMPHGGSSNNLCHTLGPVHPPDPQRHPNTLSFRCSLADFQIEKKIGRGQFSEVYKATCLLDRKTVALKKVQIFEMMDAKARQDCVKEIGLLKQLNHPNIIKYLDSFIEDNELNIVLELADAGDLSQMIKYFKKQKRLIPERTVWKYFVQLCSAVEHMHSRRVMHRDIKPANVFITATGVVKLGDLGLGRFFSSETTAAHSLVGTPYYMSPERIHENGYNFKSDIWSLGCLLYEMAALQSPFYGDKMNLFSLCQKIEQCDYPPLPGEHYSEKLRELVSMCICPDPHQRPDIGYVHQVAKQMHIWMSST
structure (smiles),measurement,setting,value
Cc1cc(-c2ccccn2)cc(C)c1/C=C/c1cncc(-c2nn[nH]n2)c1,inhibition,[1],5.98%
same,inhibition,[2],1.6%
same,inhibition,[3],2.75%
same,inhibition,[4],5.75%
same,inhibition,[5],4.38%
same,inhibition,[6],0.78%
same,inhibition,[7],3.18%
same,inhibition,[8],2.68%
same,inhibition,[9],7.82%
same,inhibition,[10],5.24%
